# Hits are enriched below; roughly 19% of the tested compounds scored in any of these assays.
# HT1080 IDH1KD tx: kills HT-1080 cells with IDH1 knockdown. HT-1080 IDH1 knockdown viability, ATP luminescence, 48 h. Potency, µM (series often up to 46.1 µM), hits mostly cytotoxic. hit rate 2% among 360,000. AID 686971
#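 Cytotoxicity counter-line: IDH1KD HT-1080, 48 h, CellTiter-Glo. Curves classed by r2, magnitude and activity.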
# HT1080-NT tox: kills 2HG-producing HT-1080-NT fibrosarcoma cells. HT-1080-NT fibrosarcoma viability, CellTiter-Glo ATP luminescence, 48 h. hit rate 1.6% among 360,000. Potency, µM (top dose mostly 46.1 µM), usual class: cytotoxic. AID 686970;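 further: NT is the 2HG producing partner of a matched IDH1 knockdown line; nearly all actives have a fitted effect of over 55% in size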
#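 A 48-hour cytotoxicity screen used HT-1080-NT cells plated 2 hours before compound delivery. ATP-based CellTiter-Glo luminescence measured viability, normalized to DMSO and no-cell controls.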
# ELG1 DNA repair: inhibitors of ELG1-dependent DNA repair in HEK293T cells; HEK293T ELG1-luciferase reporter, luminescence, 16 h; DNA damage induced by 5-fluorouridine; Potency, µM (highest dose often 46.1 µM), usual class: inhibitors; hit rate 2.3% among 330,000; AID 504467; further: nearly all actives have a fitted effect of over 55% in size
#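 HEK293T cells expressing luciferase-tagged ELG1 (2,000/well) received 5-Fluorouridine plus compound or DMSO for 16 hr at 37 °C. Luciferase was read by ONE-Glo luminescence after 30 min at room temperature.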
# IL-1B inflam inh: inflammasome signaling inhibition, IL-1 beta readout; activity change, % at 57.5 µM; THP-1 LPS/ATP IL-1B secretion, AlphaLISA, 16 h; stronger effect = lower value; hit rate 4.7% among 360,000; in the data active means activity change below about -50%; inconclusive means mostly about -30% to -49%
#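 THP-1 cells pretreated 1 hr with compounds (up to 57.5 uM final), then stimulated with LPS (250 ng/mL final) plus ATP (1.25 mM final); secreted IL-1B measured by AlphaLISA after 16 hr, decreased signal indicating inhibition.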
# TDP1 cell CPT: growth inhibition of DT40 Tdp1-/-;hTDP1 cells with camptothecin (screen for TDP1 inhibitors); chicken DT40 Tdp1-/-;hTDP1 cells + 20 nM CPT, ATP luminescence, 48 h; Potency, µM (titrated, usually from 46.2 µM), most hits filed as inhibitors; hit rate 12% among 420,000; AID 686979; further: nearly all actives have a fitted effect of over 55% in size
#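 Chicken DT40 Tdp1-/- cells stably complemented with human TDP1 were seeded at 400 cells/well in medium containing 20 nM camptothecin, exposed to pin-transferred compounds, and grown at 37 °C for at least 48 hr. Viability was read as ATP luminescence.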
# DT40 TDP1 no CPT: qHTS for Inhibitors of human tyrosyl-DNA phosphodiesterase 1 (TDP1): qHTS in cells in absence of CPT; hit rate 15% among 420,000; Potency, µM (doses to about 46.2 µM), actives largely listed as inhibitors; AID 686978, 2013; DT40 Tdp1-/- hTDP1 cells, no CPT, ATP luminescence, 48 h; further: nearly all actives have a fitted effect of over 55% in size
#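 Compound effects on proliferation are scored in DT40 Tdp1-/-;hTDP1 cells in the absence of CPT. ATP levels (CellTiter-Glo luminescence) are recorded after a ≥48 hr, 37 °C incubation.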
# Hits are given with their value; – = inactive; ? = inconclusive; · = not tested or not shown. Unless noted, the call rests on the fitted dose curve; in most records, active means well fitted curve in the direction sought with a large enough effect; inconclusive means small, poorly fitted or top-dose-only effect, or another doubt; inactive means no such curve, though single readings can be large; an effect the other way counts as inactive or inconclusive.
SMILES,HT1080 IDH1KD tx,HT1080-NT tox,ELG1 DNA repair,IL-1B inflam inh,TDP1 cell CPT,DT40 TDP1 no CPT
Cc1cccc(CNC(=O)CN2C(=O)CSc3c2c(C)nn3-c2ccccc2)c1,·,·,·,·,?,–
COc1cccc(-c2cc(C(=O)Nc3ccc(N(C)C(C)=O)cc3)c3cc(Br)ccc3n2)c1,–,–,·,–,1.8µM,1.8µM
COc1cc(-c2nnc(-c3ccc(N4CCOCC4)cc3)o2)cc(OC)c1OC,–,–,–,?,6.5µM,5.8µM
C=CCNC(=S)NNc1nc2sc3c(c2c(=O)[nH]1)CC(C)(C)OC3,–,–,–,–,–,?
CCN(c1ccccc1)S(=O)(=O)c1cccc(C(=O)NCC(c2cccs2)N(C)C)c1 (stereo not given),–,–,–,–,?,21µM
N#Cc1ccccc1OCC(=O)N(Cc1nnc(-c2ccccc2Cl)o1)C1CC1,–,–,–,–,?,16µM
CCOC(=O)C1=CCN(S(=O)(=O)c2ccc(C)cc2)C1c1ccc(Cl)cc1 (stereo not given),?,?,·,–,?,?
O=C(CCS(=O)(=O)c1ccccc1)Nc1nnc(C(F)(F)F)s1,18.4µM,?,–,–,?,13µM
CC(=O)N1CC(C)Sc2ccc(S(=O)(=O)NCCc3ccc(C)cc3)cc21 (stereo not given),–,–,?,–,18.4µM,7.31µM
COc1ccc(C2c3c(-c4ccccc4O)n[nH]c3C(=O)N2Cc2ccco2)cc1OC (stereo not given),–,?,–,?,–,–
Cc1nn(Cc2ccc(Cl)cc2)c(C)c1NC(=O)c1noc2c1CCc1ccccc1-2,–,–,?,–,13µM,13µM
CN(C)c1ncc2nc(-c3ccc(F)cc3)c(=O)n(C[C@H]3CCCO3)c2n1,·,·,·,·,–,–
CC12CCC3c4cc(CN5CCOCC5)c(O)cc4CCC3C1CCC2=O (stereo not given),–,–,·,–,?,?
O=C(NCc1ccccc1)c1nccnc1CO,–,–,–,–,–,–
COc1ccc(C(=O)N/N=C(/C)c2cccc(NC(=O)c3ccncc3)c2)cc1OC,–,–,?,–,?,–
Cc1c(CCC(=O)N2CCC(C(=O)O)CC2)c(=O)oc2cc3oc4c(c3cc12)CCCC4,–,–,–,–,?,14.6µM
Cc1ccc(S(=O)(=O)Nc2ccc(Br)cc2/C=N/n2cnnc2)cc1,?,13µM,?,–,?,29µM
O=C(c1ccc(=O)[nH]n1)N1CCN(S(=O)(=O)c2cccc(F)c2)CC1,–,–,–,–,–,–
O=C(NCCOc1ccccc1)c1ccccc1SCC(=O)N1CCCC1,–,–,–,–,–,–
Cc1c(C(=O)N2CCCCC2)c(S(=O)(=O)NCc2ccc(Cl)cc2)c(C)n1C,–,–,–,–,?,–
CC1Cc2cc(S(=O)(=O)N3CCC(C(=O)N(C)Cc4ccccc4)CC3)ccc2N1C(=O)C1CC1 (stereo not given),–,–,20.6µM,–,?,?
Nc1nc(=S)c2[nH]cnc2[nH]1,1.3µM,2.3µM,–,–,2.6µM,1.8µM
O=C1[C@@H]2Cc3c([nH]c4ccccc34)C(c3ccccc3)N2C(=O)CN1CCO (stereo not given in full),–,–,–,–,–,–
Cc1ccccc1-c1nc(CN2CCC(C(=O)NC3CCN(Cc4ccccc4)CC3)CC2)c(C)o1,–,–,·,–,21µM,?
CC(OC(=O)c1cc(-c2cccnc2)nc2ccccc12)C(=O)Nc1ccc2ccccc2c1 (stereo not given),–,–,18µM,–,?,18µM
Cc1ccc(S(=O)(=O)N2CCOCC2)cc1C(=O)OCC(=O)NC1CCCC1,–,–,–,–,–,–
CCOc1ccc(N(C(=O)c2ccc3c(c2)OCO3)C2C=CS(=O)(=O)C2)cc1 (stereo not given),–,–,–,–,–,–
O=C(COC(=O)C1(c2ccc(F)cc2)CCCC1)NCc1ccc2c(c1)OCO2,–,–,?,–,?,?
COc1cccc(C(=O)Cn2c(N3CCCCC3)nc3c2c(=O)n(C)c(=O)n3C)c1,–,–,–,–,?,18µM
Cc1ccc(NC(=O)CCc2ccc(C)o2)cc1,–,–,–,–,–,–
